Nine compounds from the supplement of paper PMC8047044 can be followed below.

The subject of experiment [1] is Neuro-2a. In words: neurite formation score, plate-normalized to DMSO control mean 5.04 (score (0-8 scale)); higher = more or longer neurites. Conditions: 1 µM. Here is the method: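 Neuro-2a mouse neuroblastoma cells in PLL-coated 96-well plates were pre-treated for 1 h in DMEM(+) with each kinase inhibitor at 1 µM, then switched to serum-free DMEM(-) with inhibitor to induce neurite outgrowth and fixed about 2-3 h later. Three blinded observers scored neurite formation from 0 (no neurites) to 8 (long neurites on almost all cells).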

The test system of experiment [2] is Neuro-2a. The experiment is described as above. Conditions: 0.1 µM. Here is the method: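 Neuro-2a mouse neuroblastoma cells in PLL-coated 96-well plates were pre-treated for 1 h in DMEM(+) with each kinase inhibitor at 0.1 µM, then switched to serum-free DMEM(-) with inhibitor to induce neurite outgrowth and fixed about 2-3 h later. Three blinded observers scored neurite formation from 0 (no neurites) to 8 (long neurites on almost all cells).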

Where a name gives a salt, the structure may show the parent alone.

Take `Cc1cn(-c2cc(NC(=O)c3ccc(C)c(Nc4nccc(-c5cccnc5)n4)c3)cc(C(F)(F)F)c2)cn1` [Nilotinib monohydrochloride monohydrate]: the neurite formation score with Neuro-2a [1] came to 4.47; in the experiment with Neuro-2a [2], 3.09.
Turning to `Cc1ccc(C(=O)Nc2ccc(CN3CCN(C)CC3)c(C(F)(F)F)c2)cc1C#Cc1cnc2cccnn12`, the neurite formation score in the experiment on Neuro-2a [1] amounted to 1.24; in the experiment with Neuro-2a [2] it was 3.88.
In the case of `CNCc1ccc(-c2cc(-c3nc(-c4ccc(S(=O)(=O)C(C)C)cc4)cnc3N)on2)cc1`, the neurite formation score with Neuro-2a [1] was 1.29; in the experiment on Neuro-2a [2], 3.25.
The like results for `CCN(CC)CCCCNc1ncc2cc(-c3cc(OC)cc(OC)c3)c(NC(=O)NC(C)(C)C)nc2n1` were, in that order, 4.24 and 5.21.
The corresponding values for `Cc1cc(NC(=O)c2cccc(NC(=O)/C=C/CN(C)C)c2)ccc1Nc1nccc(-c2cccnc2)n1` are 5.36 and 4.58.
The like results for `COc1cc(OC)c(/C=C/S(=O)(=O)Cc2ccc(OC)c(NCC(=O)O)c2)c(OC)c1` were, in that order, 0.908 and 3.04.
For the compound `O=C(CCCCCCC(=O)Nc1ccc(I)cc1)NO` [4-iodo-SAHA], the neurite formation score is 5.21 with Neuro-2a [1] and 4.42 with Neuro-2a [2].
The corresponding values for `CN1CCC(COc2cnc(-c3cccc(Cn4nc(-c5cccc(C#N)c5)ccc4=O)c3)nc2)CC1` are 3.69 and 4.92.
The like results for `COc1ccc(C(=O)Nc2sc3c(c2C(N)=O)CCCC3)cc1OC` were, in that order, 4.57 and 4.71.
